Assay results taken from the supplement of paper PMC10849652.
Targets with a hit are over-represented here; the source holds about 7,900 in all. About 0.6% of all pairs of compound and target were hits.

Assays:
Assay in all cases: log2 fold change, soluble protein after heating vs DMSO (PISA); higher = thermal stabilisation; K562 cells, 10 uM, 30 min; active = over 0.2 and 3.5 SD of the protein, either way, in both replicates (recomputed)
[1] = compound: CS(=O)(=O)c1ccc(-c2cnc(N)c(C(=O)Nc3ccccc3)n2)cc1
Summary of the method: (§1)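 K562 cells (2×10^6 cells/mL) were treated with 10 μM compound for 30 min, and aliquots were heated for 3 min over 48°C-58°C. Pooled aliquots were extracted in PBS with 0.5% NP-40 at 4°C, and the supernatant after 21,000xg for 90 min was measured by TMTpro 16plex LC-MS/MS with channel sums equalised. Reported thermal stability, relative to control samples and from duplicates, is a log2 fold change.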

crizotinib = compound: C[C@@H](Oc1cc(-c2cnn(C3CCNCC3)c2)cnc1N)c1c(Cl)ccc(F)c1Cl [crizotinib]
Summary of the method: as §1

[2] = compound: C[C@@H]1COCCN1C2=NC(=NC(=C2)C3(CC3)S(=O)(=O)C)C4=C5C=CNC5=CC=C4
Summary of the method: as §1

[3] = compound: C[C@H](C1=CC=C(C=C1)C(=O)NC2=C3C=CNC3=NC=C2)N
Summary of the method: as §1

duvelisib = compound: C[C@H](Nc1ncnc2nc[nH]c12)c1cc2cccc(Cl)c2c(=O)n1-c1ccccc1 [duvelisib]
Summary of the method: as §1

gandotinib = compound: Cc1cc(Nc2cc(CN3CCOCC3)c3nc(C)c(Cc4ccc(Cl)cc4F)n3n2)n[nH]1 [gandotinib]
Summary of the method: as §1

tozasertib = compound: Cc1cc(Nc2cc(N3CCN(C)CC3)nc(Sc3ccc(NC(=O)C4CC4)cc3)n2)n[nH]1 [tozasertib]
Summary of the method: as §1

[4] = compound: Cc1cc(SCc2sc(-c3ccc(C(F)(F)F)cc3)nc2C)ccc1OCC(=O)O
Summary of the method: as §1

doramapimod = compound: Cc1ccc(-n2nc(C(C)(C)C)cc2NC(=O)Nc2ccc(OCCN3CCOCC3)c3ccccc23)cc1 [doramapimod]
Summary of the method: as §1

ispinesib = compound: Cc1ccc(C(=O)N(CCCN)[C@@H](c2nc3cc(Cl)ccc3c(=O)n2Cc2ccccc2)C(C)C)cc1 [ispinesib]
Summary of the method: as §1

bafetinib = compound: Cc1ccc(NC(=O)c2ccc(CN3CC[C@H](N(C)C)C3)c(C(F)(F)F)c2)cc1Nc1nccc(-c2cncnc2)n1 [bafetinib]
Summary of the method: as §1

[5] = compound: Cc1cccc(CC(=O)N2CCc3c2ccc(-c2cn(C)c4ncnc(N)c24)c3F)n1
Summary of the method: as §1

nilotinib = compound: Cc1cn(-c2cc(NC(=O)c3ccc(C)c(Nc4nccc(-c5cccnc5)n4)c3)cc(C(F)(F)F)c2)cn1 [nilotinib]
Summary of the method: as §1

[6] = compound: Cc1nc(Nc2n[nH]c3c2CN(C(=O)N[C@H](CN(C)C)c2ccccc2)C3(C)C)c2sccc2n1
Summary of the method: as §1

dasatinib = compound: Cc1nc(Nc2ncc(C(=O)Nc3c(C)cccc3Cl)s2)cc(N2CCN(CCO)CC2)n1 [dasatinib]
Summary of the method: as §1

[7] = compound: Cc1ncc(-c2ccnc(Nc3ccc(S(C)(=O)=O)cc3)n2)n1C(C)C
Summary of the method: as §1

[8] = compound: Cn1cc(-c2ccc3c(c2)CCN3C(=O)Cc2cccc(C(F)(F)F)c2)c2c(N)ncnc21
Summary of the method: as §1

[9] = compound: Cn1cc(-c2ccc3nnc(C(F)(F)c4ccc5ncccc5c4)n3n2)cn1
Summary of the method: as §1

tipifarnib = compound: Cn1cncc1[C@@](N)(c1ccc(Cl)cc1)c1ccc2c(c1)c(-c1cccc(Cl)c1)cc(=O)n2C [tipifarnib]
Summary of the method: as §1

mubritinib = compound: FC(F)(F)c1ccc(/C=C/c2nc(COc3ccc(CCCCn4ccnn4)cc3)co2)cc1 [mubritinib]
Summary of the method: as §1

Measured: log2 fold change

SART3, A0A499FI31
inactive: [1] -0.011 | crizotinib 0.097 | [2] 0.049 | [3] -0.124 | duvelisib 0.012 | gandotinib -0.056 | tozasertib 0.078 | [4] 0.051 | doramapimod -0.03 | ispinesib 0.038 | bafetinib -0.057 | [5] 0.039 | nilotinib -0.02 | [6] -0.189 | dasatinib -0.128 | [8] 0.029 | [9] -0.001 | tipifarnib 0.008 | mubritinib 0.024
active: [7] -0.261

RPS16 (UniProt P62249)
inactive: [1] -0.107 | crizotinib 0 | [2] -0.353 | [3] 0.214 | duvelisib -0.118 | gandotinib 0.172 | tozasertib 0.021 | [4] -0.023 | doramapimod 0.055 | ispinesib -0.088 | bafetinib 0.279 | [5] -0.026 | nilotinib 0.07 | [6] 0.207 | dasatinib 0.053 | [7] -0.019 | [8] -0.078 | [9] -0.048 | tipifarnib 0.107 | mubritinib -0.066

RBM4 (UniProt Q9BWF3)
Sequence of UniProt Q9BWF3 (Q9BWF3 whole entry, looked up): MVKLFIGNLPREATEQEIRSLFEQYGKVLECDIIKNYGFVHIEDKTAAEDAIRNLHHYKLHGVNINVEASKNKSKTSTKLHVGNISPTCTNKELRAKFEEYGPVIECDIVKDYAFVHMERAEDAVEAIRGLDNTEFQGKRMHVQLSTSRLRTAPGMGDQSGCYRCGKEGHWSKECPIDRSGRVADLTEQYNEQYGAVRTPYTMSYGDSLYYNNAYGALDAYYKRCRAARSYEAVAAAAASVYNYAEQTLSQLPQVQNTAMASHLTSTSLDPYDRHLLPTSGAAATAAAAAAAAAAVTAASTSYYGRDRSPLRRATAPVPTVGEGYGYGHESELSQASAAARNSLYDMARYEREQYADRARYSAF
inactive: [1] -0.024 | crizotinib -0.04 | [2] -0.081 | [3] 0.06 | duvelisib -0.058 | gandotinib -0.037 | tozasertib -0.023 | [4] 0.021 | doramapimod 0.021 | ispinesib -0.094 | bafetinib -0.049 | [5] -0.01 | nilotinib -0.047 | [6] -0.095 | dasatinib -0.033 | [7] -0.039 | [8] -0.054 | [9] -0.063 | tipifarnib -0.013 | mubritinib -0.082

RAB8B (UniProt Q92930)
Sequence of UniProt Q92930 (Q92930 whole entry, looked up): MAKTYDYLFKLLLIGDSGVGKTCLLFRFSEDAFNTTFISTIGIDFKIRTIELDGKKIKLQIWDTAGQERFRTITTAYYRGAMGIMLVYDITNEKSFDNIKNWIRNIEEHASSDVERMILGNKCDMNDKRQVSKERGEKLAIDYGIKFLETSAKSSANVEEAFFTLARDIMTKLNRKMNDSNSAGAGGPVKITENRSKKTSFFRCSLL
inactive: [1] -0.212 | crizotinib 0 | [2] -0.046 | [3] -0.345 | duvelisib -0.028 | gandotinib -0.086 | tozasertib -0.076 | [4] 0.005 | doramapimod 0.034 | ispinesib 0.01 | bafetinib -0.008 | [5] 0.085 | nilotinib 0.059 | [6] -0.036 | dasatinib 0.015 | [7] -0.043 | [8] 0.031 | [9] -0.016 | tipifarnib -0.088 | mubritinib -0.062

RARS2 (UniProt Q5T160)
Sequence of UniProt Q5T160 (Q5T160 whole entry, looked up): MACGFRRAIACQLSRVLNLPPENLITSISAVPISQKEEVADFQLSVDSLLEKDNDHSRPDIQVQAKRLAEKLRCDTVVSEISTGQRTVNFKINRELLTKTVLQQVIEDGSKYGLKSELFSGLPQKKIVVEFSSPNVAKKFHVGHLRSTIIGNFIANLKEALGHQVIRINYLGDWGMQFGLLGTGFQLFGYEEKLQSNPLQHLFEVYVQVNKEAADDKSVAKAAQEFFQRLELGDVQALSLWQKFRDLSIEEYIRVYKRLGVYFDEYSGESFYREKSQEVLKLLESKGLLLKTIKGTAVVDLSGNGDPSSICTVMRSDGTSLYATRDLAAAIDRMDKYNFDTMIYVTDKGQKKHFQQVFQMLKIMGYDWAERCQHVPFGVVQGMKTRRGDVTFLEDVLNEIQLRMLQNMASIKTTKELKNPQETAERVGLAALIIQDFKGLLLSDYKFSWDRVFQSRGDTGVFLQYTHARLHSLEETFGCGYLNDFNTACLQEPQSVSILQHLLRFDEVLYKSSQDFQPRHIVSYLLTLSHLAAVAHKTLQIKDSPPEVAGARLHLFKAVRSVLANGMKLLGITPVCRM
inactive: [1] -0.026 | crizotinib -0.016 | [2] 0.091 | [3] -0.021 | duvelisib 0.018 | gandotinib -0.075 | tozasertib 0.01 | [4] 0.019 | doramapimod -0.017 | ispinesib -0.033 | bafetinib -0.148 | [5] 0.104 | nilotinib -0.039 | [6] 0.019 | dasatinib -0.023 | [7] -0.006 | [8] 0.061 | [9] 0.012 | tipifarnib -0.008 | mubritinib 0.075

RPS21 (UniProt P63220)
inactive: [1] -0.053 | crizotinib 0.141 | [2] -0.108 | [3] 0.044 | duvelisib -0.001 | gandotinib 0.048 | tozasertib -0.005 | [4] -0.004 | doramapimod -0.022 | ispinesib 0.015 | bafetinib 0.087 | [5] -0.057 | nilotinib 0.011 | [6] 0.072 | dasatinib 0.1 | [7] -0.012 | [8] -0.009 | [9] -0.004 | tipifarnib 0.017 | mubritinib 0.002

RNF220 (UniProt Q5VTB9)
Sequence of UniProt Q5VTB9 (Q5VTB9 whole entry, looked up): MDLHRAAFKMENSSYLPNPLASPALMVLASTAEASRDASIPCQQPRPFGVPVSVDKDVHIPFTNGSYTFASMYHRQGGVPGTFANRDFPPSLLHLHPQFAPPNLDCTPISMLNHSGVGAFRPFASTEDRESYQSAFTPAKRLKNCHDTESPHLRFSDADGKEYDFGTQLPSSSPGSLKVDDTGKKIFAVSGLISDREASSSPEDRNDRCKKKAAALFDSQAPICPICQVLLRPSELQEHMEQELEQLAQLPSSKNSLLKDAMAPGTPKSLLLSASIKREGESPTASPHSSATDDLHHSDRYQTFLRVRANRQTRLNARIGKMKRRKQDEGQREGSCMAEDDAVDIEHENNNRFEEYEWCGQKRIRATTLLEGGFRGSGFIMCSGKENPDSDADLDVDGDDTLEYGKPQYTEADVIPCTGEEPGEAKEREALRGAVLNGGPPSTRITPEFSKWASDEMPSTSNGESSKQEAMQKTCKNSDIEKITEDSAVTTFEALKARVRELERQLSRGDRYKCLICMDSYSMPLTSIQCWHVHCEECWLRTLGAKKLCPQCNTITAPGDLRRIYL
inactive: [1] -0.001 | crizotinib 0.096 | [2] -0.003 | [3] -0.042 | duvelisib 0.055 | gandotinib -0.012 | tozasertib 0.043 | [4] -0.011 | doramapimod -0.057 | ispinesib 0.073 | bafetinib -0.064 | [5] 0.008 | nilotinib 0.009 | [6] -0.058 | dasatinib 0.01 | [7] 0.037 | [8] -0.034 | tipifarnib -0.003 | mubritinib 0.002
active: [9] 0.239

SLC12A9 (UniProt Q9BXP2)
Sequence of UniProt Q9BXP2 (Q9BXP2 whole entry, looked up): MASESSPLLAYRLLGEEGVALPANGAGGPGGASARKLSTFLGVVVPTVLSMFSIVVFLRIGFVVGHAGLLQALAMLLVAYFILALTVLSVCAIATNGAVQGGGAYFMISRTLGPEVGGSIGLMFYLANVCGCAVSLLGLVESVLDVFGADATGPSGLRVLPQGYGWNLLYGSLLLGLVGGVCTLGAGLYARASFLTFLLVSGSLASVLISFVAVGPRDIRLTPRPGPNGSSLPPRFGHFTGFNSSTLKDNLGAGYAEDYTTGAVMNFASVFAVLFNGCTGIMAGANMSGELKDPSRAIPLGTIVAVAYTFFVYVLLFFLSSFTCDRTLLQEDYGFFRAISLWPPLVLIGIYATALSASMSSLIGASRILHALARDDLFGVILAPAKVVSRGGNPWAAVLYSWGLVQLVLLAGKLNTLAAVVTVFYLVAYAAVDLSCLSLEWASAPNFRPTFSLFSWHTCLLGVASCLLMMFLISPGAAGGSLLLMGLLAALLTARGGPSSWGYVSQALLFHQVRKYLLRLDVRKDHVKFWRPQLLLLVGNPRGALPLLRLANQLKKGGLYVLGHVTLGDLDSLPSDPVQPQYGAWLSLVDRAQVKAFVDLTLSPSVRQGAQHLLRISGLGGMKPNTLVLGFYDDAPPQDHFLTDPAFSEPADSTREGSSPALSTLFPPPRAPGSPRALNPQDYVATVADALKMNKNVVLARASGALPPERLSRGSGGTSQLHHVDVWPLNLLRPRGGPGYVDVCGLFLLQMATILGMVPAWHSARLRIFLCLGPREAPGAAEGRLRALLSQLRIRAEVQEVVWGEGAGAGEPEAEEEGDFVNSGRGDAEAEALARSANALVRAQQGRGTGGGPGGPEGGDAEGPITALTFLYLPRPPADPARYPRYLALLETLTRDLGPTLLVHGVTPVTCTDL
active: crizotinib -0.315 | ispinesib -0.713
inactive: [1] -0.071 | [2] -0.022 | [3] 0.016 | duvelisib -0.038 | gandotinib -0.16 | tozasertib 0.001 | [4] -0.074 | doramapimod -0.012 | bafetinib -0.088 | [5] 0.023 | nilotinib -0.069 | [6] 0.05 | dasatinib 0.057 | [7] -0.066 | [8] 0.008 | [9] -0.006 | tipifarnib 0.025 | mubritinib 0.001

RNPEP (UniProt Q9H4A4)
Sequence of UniProt Q9H4A4 (Q9H4A4 whole entry, looked up): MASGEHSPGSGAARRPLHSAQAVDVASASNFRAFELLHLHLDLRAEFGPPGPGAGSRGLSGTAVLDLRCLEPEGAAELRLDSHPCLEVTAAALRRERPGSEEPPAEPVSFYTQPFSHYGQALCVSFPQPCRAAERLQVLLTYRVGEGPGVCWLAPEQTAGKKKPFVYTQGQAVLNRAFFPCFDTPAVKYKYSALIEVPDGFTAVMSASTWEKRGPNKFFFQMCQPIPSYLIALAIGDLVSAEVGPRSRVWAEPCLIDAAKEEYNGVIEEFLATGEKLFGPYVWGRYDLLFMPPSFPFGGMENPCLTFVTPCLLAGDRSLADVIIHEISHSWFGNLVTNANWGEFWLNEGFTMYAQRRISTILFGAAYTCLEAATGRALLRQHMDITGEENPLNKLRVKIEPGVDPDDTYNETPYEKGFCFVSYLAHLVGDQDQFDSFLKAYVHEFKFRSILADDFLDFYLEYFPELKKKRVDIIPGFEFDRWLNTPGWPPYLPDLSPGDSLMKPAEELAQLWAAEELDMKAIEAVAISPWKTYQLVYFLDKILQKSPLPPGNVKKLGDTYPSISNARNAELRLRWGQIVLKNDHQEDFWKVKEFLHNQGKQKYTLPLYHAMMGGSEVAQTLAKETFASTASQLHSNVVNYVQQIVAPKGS
inactive: [1] 0.037 | crizotinib -0.081 | [2] 0.081 | [3] -0.034 | duvelisib 0.039 | gandotinib -0.053 | tozasertib 0.018 | [4] 0.083 | doramapimod -0.031 | ispinesib -0.086 | bafetinib 0.003 | [5] 0.035 | nilotinib -0.004 | [6] -0.041 | dasatinib -0.134 | [7] 0.025 | [8] 0.012 | [9] 0.043 | tipifarnib -0.116 | mubritinib 0.051

RPS25 (UniProt P62851)
inactive: [1] -0.101 | crizotinib -0.041 | [2] -0.286 | [3] 0.239 | duvelisib -0.083 | gandotinib 0.239 | tozasertib 0.028 | [4] 0.032 | doramapimod 0.178 | ispinesib -0.148 | bafetinib 0.259 | [5] -0.007 | nilotinib 0.015 | [6] 0.174 | dasatinib 0.07 | [7] -0.032 | [8] -0.177 | [9] -0.077 | tipifarnib 0.062 | mubritinib -0.068

RPS20 isoform 2 (UniProt P60866)
inactive: [1] -0.062 | crizotinib 0.013 | [2] -0.176 | [3] 0.174 | duvelisib -0.034 | gandotinib 0.129 | tozasertib 0.008 | [4] 0.004 | doramapimod 0.048 | ispinesib -0.066 | bafetinib 0.178 | [5] -0.005 | nilotinib -0.006 | [6] 0.223 | dasatinib 0.05 | [7] -0.071 | [8] -0.078 | [9] -0.008 | tipifarnib 0.094 | mubritinib -0.059

RRP9 (UniProt O43818)
Sequence of UniProt O43818 (O43818 whole entry, looked up): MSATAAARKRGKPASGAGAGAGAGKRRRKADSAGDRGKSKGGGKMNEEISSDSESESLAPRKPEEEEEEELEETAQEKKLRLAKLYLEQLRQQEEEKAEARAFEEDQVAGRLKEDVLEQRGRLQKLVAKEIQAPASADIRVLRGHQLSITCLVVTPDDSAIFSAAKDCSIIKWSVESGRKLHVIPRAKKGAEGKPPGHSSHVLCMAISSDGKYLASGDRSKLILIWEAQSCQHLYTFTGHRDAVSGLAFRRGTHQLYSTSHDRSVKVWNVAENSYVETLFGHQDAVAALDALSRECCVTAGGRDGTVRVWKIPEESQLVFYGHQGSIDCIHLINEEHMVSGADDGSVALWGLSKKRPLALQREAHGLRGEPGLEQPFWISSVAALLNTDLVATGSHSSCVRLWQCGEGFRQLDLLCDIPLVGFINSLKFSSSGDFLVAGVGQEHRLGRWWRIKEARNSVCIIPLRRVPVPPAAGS
inactive: [1] -0.05 | crizotinib 0.084 | [2] -0.2 | [3] 0.031 | duvelisib -0.029 | gandotinib 0.056 | tozasertib 0.121 | [4] -0.054 | doramapimod 0.063 | ispinesib 0.12 | bafetinib -0.02 | [5] -0.103 | nilotinib 0.046 | [6] -0.042 | dasatinib 0.106 | [7] -0.107 | [8] -0.062 | [9] -0.102 | tipifarnib 0.074 | mubritinib -0.046

RAB5IF isoform 5 (UniProt Q9BUV8)
inactive: [1] -0.036 | crizotinib -0.094 | [2] 0.076 | [3] -0.007 | duvelisib 0.078 | gandotinib 0.04 | tozasertib -0.156 | [4] -0.002 | doramapimod 0.025 | ispinesib 0.157 | bafetinib 0.034 | [5] -0.01 | nilotinib -0.042 | [6] -0.011 | dasatinib 0.062 | [7] -0.051 | [8] -0.054 | [9] 0 | tipifarnib -0.013 | mubritinib 0.079

RAB9A (UniProt P51151)
Sequence of UniProt P51151 (P51151 whole entry, looked up): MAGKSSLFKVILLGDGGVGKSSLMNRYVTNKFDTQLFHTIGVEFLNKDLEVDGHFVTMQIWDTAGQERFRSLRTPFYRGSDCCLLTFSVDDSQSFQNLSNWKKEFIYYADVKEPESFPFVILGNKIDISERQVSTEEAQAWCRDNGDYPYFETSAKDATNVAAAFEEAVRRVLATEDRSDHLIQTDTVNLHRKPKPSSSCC
inactive: [1] 0.007 | crizotinib -0.119 | [2] -0.006 | [3] -0.044 | duvelisib 0.04 | gandotinib 0 | tozasertib 0.018 | [4] 0.016 | doramapimod 0.018 | ispinesib -0.168 | bafetinib -0.073 | [5] -0.021 | nilotinib -0.01 | [6] 0.012 | dasatinib 0.002 | [7] 0.002 | [8] 0.104 | [9] 0.001 | tipifarnib 0.001 | mubritinib 0.002

SGPL1 (UniProt O95470)
Sequence of UniProt O95470 (O95470 whole entry, looked up): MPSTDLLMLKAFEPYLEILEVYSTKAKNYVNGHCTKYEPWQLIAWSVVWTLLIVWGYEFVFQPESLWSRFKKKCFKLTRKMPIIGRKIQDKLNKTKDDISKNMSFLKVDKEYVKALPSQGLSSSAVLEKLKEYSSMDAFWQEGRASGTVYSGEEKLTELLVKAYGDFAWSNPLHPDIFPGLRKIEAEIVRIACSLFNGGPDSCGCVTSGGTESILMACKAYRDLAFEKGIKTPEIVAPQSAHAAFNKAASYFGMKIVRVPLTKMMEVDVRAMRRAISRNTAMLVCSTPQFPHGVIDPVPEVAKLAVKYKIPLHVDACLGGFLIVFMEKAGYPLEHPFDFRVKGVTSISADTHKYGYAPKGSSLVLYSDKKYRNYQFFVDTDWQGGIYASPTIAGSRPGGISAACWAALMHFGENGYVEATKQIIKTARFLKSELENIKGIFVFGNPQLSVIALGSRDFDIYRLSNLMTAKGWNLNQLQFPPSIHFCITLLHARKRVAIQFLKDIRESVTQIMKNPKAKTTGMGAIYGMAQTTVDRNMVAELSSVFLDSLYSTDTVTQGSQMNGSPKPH
inactive: [1] 0.095 | crizotinib 0.077 | [2] -0.034 | [3] 0.011 | duvelisib 0.019 | gandotinib 0.259 | tozasertib -0.089 | [4] 0.024 | doramapimod 0.084 | ispinesib 0.077 | bafetinib 0.009 | [5] -0.013 | nilotinib 0.024 | [6] -0.017 | dasatinib 0.016 | [7] -0.029 | [8] -0.005 | [9] -0.071 | tipifarnib 0.151 | mubritinib 0.034

SAMSN1 isoform 3 (UniProt Q9NSI8)
Sequence of UniProt Q9NSI8 (Q9NSI8 whole entry, looked up): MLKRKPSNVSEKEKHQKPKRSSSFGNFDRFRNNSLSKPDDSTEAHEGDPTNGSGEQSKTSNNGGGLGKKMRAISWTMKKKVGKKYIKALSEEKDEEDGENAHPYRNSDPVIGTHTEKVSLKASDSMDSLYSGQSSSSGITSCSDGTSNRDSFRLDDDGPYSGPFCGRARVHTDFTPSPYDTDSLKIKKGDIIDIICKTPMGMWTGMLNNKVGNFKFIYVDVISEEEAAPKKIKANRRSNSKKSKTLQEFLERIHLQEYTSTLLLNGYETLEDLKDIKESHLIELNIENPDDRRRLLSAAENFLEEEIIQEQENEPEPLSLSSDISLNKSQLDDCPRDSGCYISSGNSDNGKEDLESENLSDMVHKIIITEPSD
inactive: [1] 0.024 | crizotinib -0.082 | [2] 0.043 | [3] -0.027 | duvelisib 0.006 | gandotinib -0.077 | tozasertib -0.013 | [4] 0.019 | doramapimod -0.052 | ispinesib -0.069 | bafetinib -0.049 | [5] 0.04 | nilotinib -0.036 | [6] -0.169 | dasatinib -0.09 | [7] 0.02 | [8] 0.029 | [9] 0.037 | tipifarnib -0.015 | mubritinib 0.048
